Inconclusive results are not listed. A structure can be active in one record and inactive in another. Active and inactive are the calls of the source. How the source made its calls, unless noted: active means hit-call score of the fitted dose curve at least 0.9, where 1 is the maximum; inconclusive means response in the unintended direction; inactive means score below 0.9.
What was measured:
[1] = biological target: Estrogen receptor beta (Homo sapiens) (UniProt Q92731); assay: OT_ER_ERbERb_1440: Odyssey Thera (OT) 24-hour HEK293T Protein-Complementation Assay for Estrogen Receptor-beta/-beta Homodimer (AID 2283380);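 further: fluorescence gain from ER beta LBD homodimer complementation read by laser scanning cytometry; scored as signal increase over DMSO baseline for both agonists and antagonists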
How it was run: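 Fluorescence increase, nuclear for agonists or whole-cell for antagonists, relative to DMSO vehicle, quantified by laser scanning cytometer after fixation and Draq5 staining. Readout from 24 h treatment of HEK293T cells carrying complementation-paired ER beta LBD (aa 310-547).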

[2] = biological target: Bile acid receptor (Homo sapiens) (UniProt Q96RI1); assay: OT_FXR_FXRSRC1_0480: Odyssey Thera (OT) 8-hour HEK293T Protein-Complementation Assay for Farnesoid X receptor/SRC-1 Co-activator (AID 2283383)
How it was run: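 HEK293T cells expressing FXR and SRC-1 fused to reporter fragments were dosed with compound for 8 h; fluorescence from the reconstituted reporter marked co-activator recruitment. Gain of signal was fitted against the DMSO baseline.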

[3] = biological target: Bile acid receptor (Homo sapiens) (UniProt Q96RI1); assay: OT_FXR_FXRSRC1_1440: Odyssey Thera (OT) 24-hour HEK293T Protein-Complementation Assay for Farnesoid X receptor/SRC-1 Co-activator (AID 2283384)
How it was run: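 HEK293T cells were dosed with compound and read 24 h later by fluorescence intensity from protein-fragment complementation reporting FXR/SRC-1 co-activator interaction. Gain of signal was fitted relative to DMSO negative control as baseline.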

[4] = biological target: Retinoic acid receptor RXR-alpha (Homo sapiens) (UniProt P19793); assay: OT_NURR1_NURR1RXRa_0480: Odyssey Thera (OT) 8-hour HEK293T Protein Complementation Assay for Nurr1/retinoid X receptor (RXR) (AID 2283385)
How it was run: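 HEK293T cells expressing Nurr1 and RXRα fused to reporter fragments were dosed with compound for 8 hours. Complex formation was read as fluorescence intensity and analysed as gain of signal against DMSO as baseline.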

[5] = biological target: Retinoic acid receptor RXR-alpha (Homo sapiens) (UniProt P19793); assay: OT_NURR1_NURR1RXRa_1440: Odyssey Thera (OT) 24-hour HEK293T Protein Complementation Assay for Nurr1/retinoid X receptor (RXR) (AID 2283386)
How it was run: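 HEK293T cells were dosed with compound and read 24 h later by fluorescence intensity in a protein-fragment complementation format, where Nurr1–RXRα interaction reconstitutes a split reporter. Activity was fitted as gain of signal relative to DMSO baseline.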

[6] = biological target: Peroxisome proliferator-activated receptor gamma (Homo sapiens) (UniProt P37231); assay: OT_PPARg_PPARgSRC1_0480: Odyssey Thera (OT) 8-hour Protein-Complementation Assay for Peroxisome Proliferator-activated Receptor Gamma / SRC-1 Co-activator (AID 2283387);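 further: nuclear to cytoplasmic split Venus YFP fluorescence ratio reporting PPARg SRC-1 interaction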
How it was run: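 Read-out: 488 nm N/C fluorescence ratio from complemented Venus YFP fragments, ≥350 cells per image, gain-of-signal fitted against DMSO baseline. Fusions of PPARg/SRC-1 with IFP1/IFP2 expressed transiently in HEK293T; compounds applied 8 h.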

[7] = biological target: Peroxisome proliferator-activated receptor gamma (Homo sapiens) (UniProt P37231); assay: OT_PPARg_PPARgSRC1_1440: Odyssey Thera (OT) 24-hour Protein-Complementation Assay for Peroxisome Proliferator-activated Receptor Gamma/ SRC-1 Co-activator (AID 2283388);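 further: nuclear to cytoplasmic ratio of reconstituted Venus YFP fluorescence in fixed imaged cells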
How it was run: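 Transient HEK293T, YFP fragments 1-158/159-239 (mutant IFP1/IFP2) fused to PPARg/SRC-1; 24 h dosing; fix 4% formaldehyde, Draq5; Opera imaging 488/635 nm; N/C ratio, gain vs DMSO.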

[8] = biological target: Agonist Androgen Response Element (ARE), AR (gene 367) (UniProt P10275); assay: OT_AR_ARELUC_AG_1440: Odyssey Thera (OT) 24-hour CHO-K1 Luciferase Assay for Agonist Androgen Response Element (ARE) (AID 2283379)
How it was run: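 Agonist mode, 24 h exposure in CHO-K1 ARE-luciferase cells; values reflect luminescence induction over vehicle.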

[9] = biological target: Estrogen receptor (Homo sapiens) (UniProt P03372); assay: OT_ERa_GFPERaERE_0480: Odyssey Thera (OT) 8-hour HeLa Transcription Induction Assay for Estrogen Receptor (AID 2283381; active means hit-call score of the fitted dose curve at least 0.9, where 1 is the maximum; inactive means score below 0.9)
How it was run: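 HeLa cells dosed with compound and imaged by fluorescence microscopy at 8 h; GFP induction from an ERE reporter quantified by high-content image analysis and fitted as gain of signal against DMSO baseline.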

[10] = biological target: Estrogen receptor (Homo sapiens) (UniProt P03372); assay: OT_ERa_GFPERaERE_0120: Odyssey Thera (OT) 2-hour HeLa Transcription Induction Assay for Estrogen Receptor (AID 2283382)
How it was run: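 HeLa cells were dosed with test chemical and read 2 hours later for GFP-ERα/ERE-linked fluorescent protein induction by fluorescence microscopy. Gain-of-signal was fitted relative to DMSO baseline, quantified by high content image analysis.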

[11] = CEETOX_H295R_11DCORT: CeeTox H295R High-throughput Steroidogenesis Assay for 11-Deoxycortisol (11DCORT) (AID 2283432; active means hit-call score of the fitted dose curve at least 0.9, where 1 is the maximum; inactive means score below 0.9;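 on AC50: 11-deoxycortisol secreted into the medium measured by LC-MS/MS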); details: actives raise or lower the signal
How it was run: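 H295R cells; 10 uM forskolin prestim 48 h; compound in 0.1% DMSO 48 h; media extracted with MTBE; 11-deoxycortisol by LC-MS/MS, 7-point standard curve; gain/loss vs DMSO baseline; viability by MTT in same wells.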

[12] = CEETOX_H295R_OHPREG: CeeTox H295R High-throughput Steroidogenesis Assay for OH-Pregnenolone (OHPREG) (AID 2283434; active means hit-call score of the fitted dose curve at least 0.9, where 1 is the maximum; inactive means score below 0.9); details: actives raise or lower the signal
How it was run: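 Hormone levels in spent medium were measured by tandem mass spectrometry following liquid-liquid extraction. Cells (H295R) had been forskolin-stimulated (10 uM, 48 h) before a 48 h chemical exposure at 0.1% DMSO, with activity fitted in both directions against DMSO.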

[13] = CEETOX_H295R_OHPROG: CeeTox H295R High-throughput Steroidogenesis Assay for OH-Progesterone (OHPROG) (AID 2283435; active means hit-call score of the fitted dose curve at least 0.9, where 1 is the maximum; inactive means score below 0.9); details: actives raise or lower the signal
How it was run: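 H295R human adrenal cells were prestimulated 48 h with 10 uM forskolin, then exposed 48 h to test chemical (0.1% DMSO final). 17alpha-hydroxyprogesterone in medium was measured by HPLC-MS/MS after MTBE extraction; bidirectional fitting vs DMSO.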

[14] = CEETOX_H295R_ANDR: CeeTox H295R High-throughput Steroidogenesis Assay for Androstenedione (ANDR) (AID 2283436; active means hit-call score of the fitted dose curve at least 0.9, where 1 is the maximum; inactive means score below 0.9); details: actives raise or lower the signal
How it was run: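 Read-out is androstenedione secreted into medium, measured by tandem mass spectrometry after liquid-liquid extraction. Cells were H295R, dosed for 48 h per modified OECD 456; activity fitted in both directions relative to DMSO.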

[15] = CEETOX_H295R_CORTIC: CeeTox H295R High-throughput Steroidogenesis Assay for Corticosterone (CORTIC) (AID 2283437; active means hit-call score of the fitted dose curve at least 0.9, where 1 is the maximum; inactive means score below 0.9;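 further: corticosterone secreted into medium quantified by mass spectrometry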); details: actives raise or lower the signal
How it was run: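 Corticosterone secreted into medium is measured by reverse-phase HPLC with tandem MS following liquid-liquid extraction. Cells are forskolin-stimulated (10 uM, 48 h) before 48 h test exposure; activity fitted in both directions against DMSO.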

[16] = biological target: human Norepinephrine Transporter (NET), SLC6A2 (gene 6530) (UniProt P23975); assay: NVS_TR_hNET: NovaScreen (NVS) Transporter Assay for human Norepinephrine Transporter (NET) (AID 2283377);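 further: cell-free membrane protein extracted from CHO cells expressing human NET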;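 on AC50: displacement of radioligand from human NET seen as loss of scintillation signal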
How it was run: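 Scintillation counts of filter-retained radioligand served as the readout, taken 1 h post-dosing in a cell-free CHO-derived system. Test chemicals ran first at 25 uM in duplicate; confirmed hits were retested across concentrations.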

[17] = biological target: mouse Estrogen Receptor alpha (Era), Esr1 (gene 13982) (UniProt P19785); assay: NVS_NR_mERa: NovaScreen (NVS) Nuclear Receptor Binding Assay for mouse Estrogen Receptor alpha (Era) (AID 2283378);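 further: hit means loss of bound radioligand signal relative to DMSO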
How it was run: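 Test chemicals competed against a specific radioligand for binding to cell-free mouse Era. Duplicate wells at 25 uM were read 18 hours later by filter-based radiodetection, with loss of signal against DMSO scored as activity.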

Measured: AC50

Estrogen receptor (Homo sapiens), sequence (P03372 whole entry, looked up): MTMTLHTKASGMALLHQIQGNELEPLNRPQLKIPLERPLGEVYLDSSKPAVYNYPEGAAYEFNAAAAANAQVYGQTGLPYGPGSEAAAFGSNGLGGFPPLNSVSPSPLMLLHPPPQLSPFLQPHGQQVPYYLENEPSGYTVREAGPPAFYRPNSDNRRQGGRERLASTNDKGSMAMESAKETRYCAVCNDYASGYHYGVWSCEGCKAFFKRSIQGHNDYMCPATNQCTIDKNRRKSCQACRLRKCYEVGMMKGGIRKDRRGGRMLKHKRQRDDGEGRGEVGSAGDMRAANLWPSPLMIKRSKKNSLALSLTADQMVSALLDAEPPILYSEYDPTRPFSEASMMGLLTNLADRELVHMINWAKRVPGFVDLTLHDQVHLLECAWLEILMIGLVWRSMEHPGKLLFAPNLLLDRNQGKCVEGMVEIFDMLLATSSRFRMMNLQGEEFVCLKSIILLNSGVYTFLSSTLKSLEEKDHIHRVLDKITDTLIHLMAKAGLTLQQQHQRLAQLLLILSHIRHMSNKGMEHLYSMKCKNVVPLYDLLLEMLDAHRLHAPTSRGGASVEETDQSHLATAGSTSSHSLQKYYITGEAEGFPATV
Peroxisome proliferator-activated receptor gamma (Homo sapiens), sequence (P37231 whole entry, looked up, the tested form may be a part): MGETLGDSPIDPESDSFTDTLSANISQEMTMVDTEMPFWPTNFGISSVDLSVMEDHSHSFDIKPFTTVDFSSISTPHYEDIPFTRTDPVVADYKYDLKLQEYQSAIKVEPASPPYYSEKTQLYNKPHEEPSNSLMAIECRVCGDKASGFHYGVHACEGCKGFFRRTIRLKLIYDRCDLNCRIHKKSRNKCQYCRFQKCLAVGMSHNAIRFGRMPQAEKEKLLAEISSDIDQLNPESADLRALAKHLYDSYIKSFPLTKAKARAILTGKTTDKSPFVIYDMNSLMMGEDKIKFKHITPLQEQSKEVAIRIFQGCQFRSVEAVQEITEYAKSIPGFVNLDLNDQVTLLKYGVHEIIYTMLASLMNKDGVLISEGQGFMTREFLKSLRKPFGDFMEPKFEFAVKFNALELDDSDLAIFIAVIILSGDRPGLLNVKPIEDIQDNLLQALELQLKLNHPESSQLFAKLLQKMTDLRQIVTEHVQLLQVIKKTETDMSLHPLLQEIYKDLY
Agonist Androgen Response Element (ARE), AR (gene 367), sequence (P10275 whole entry, looked up): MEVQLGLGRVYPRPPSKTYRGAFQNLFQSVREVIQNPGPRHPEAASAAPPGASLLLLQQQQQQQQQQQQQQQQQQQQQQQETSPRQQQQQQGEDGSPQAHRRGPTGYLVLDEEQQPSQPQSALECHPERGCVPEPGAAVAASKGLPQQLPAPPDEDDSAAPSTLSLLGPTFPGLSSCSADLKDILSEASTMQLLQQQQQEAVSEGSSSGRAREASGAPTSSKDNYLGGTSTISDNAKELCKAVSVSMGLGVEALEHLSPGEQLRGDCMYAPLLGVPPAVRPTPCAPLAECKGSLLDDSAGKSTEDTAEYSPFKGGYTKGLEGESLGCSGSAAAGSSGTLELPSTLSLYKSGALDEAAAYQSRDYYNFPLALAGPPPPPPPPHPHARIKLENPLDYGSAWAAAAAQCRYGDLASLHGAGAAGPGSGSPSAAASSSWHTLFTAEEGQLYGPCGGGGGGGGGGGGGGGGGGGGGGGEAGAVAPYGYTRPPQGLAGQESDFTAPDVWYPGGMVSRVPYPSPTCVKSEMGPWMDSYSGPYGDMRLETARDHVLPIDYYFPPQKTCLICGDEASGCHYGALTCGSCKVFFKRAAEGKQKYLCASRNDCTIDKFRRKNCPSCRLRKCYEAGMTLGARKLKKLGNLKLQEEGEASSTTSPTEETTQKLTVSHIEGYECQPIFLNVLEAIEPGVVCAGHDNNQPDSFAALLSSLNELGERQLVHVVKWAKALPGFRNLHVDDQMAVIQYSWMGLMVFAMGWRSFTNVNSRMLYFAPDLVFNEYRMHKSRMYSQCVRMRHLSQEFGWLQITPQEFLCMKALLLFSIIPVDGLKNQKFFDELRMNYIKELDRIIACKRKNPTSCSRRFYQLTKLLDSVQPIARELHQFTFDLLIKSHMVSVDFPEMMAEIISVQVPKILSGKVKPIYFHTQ
Bile acid receptor (Homo sapiens), sequence (Q96RI1 whole entry, looked up, the tested form may be a part): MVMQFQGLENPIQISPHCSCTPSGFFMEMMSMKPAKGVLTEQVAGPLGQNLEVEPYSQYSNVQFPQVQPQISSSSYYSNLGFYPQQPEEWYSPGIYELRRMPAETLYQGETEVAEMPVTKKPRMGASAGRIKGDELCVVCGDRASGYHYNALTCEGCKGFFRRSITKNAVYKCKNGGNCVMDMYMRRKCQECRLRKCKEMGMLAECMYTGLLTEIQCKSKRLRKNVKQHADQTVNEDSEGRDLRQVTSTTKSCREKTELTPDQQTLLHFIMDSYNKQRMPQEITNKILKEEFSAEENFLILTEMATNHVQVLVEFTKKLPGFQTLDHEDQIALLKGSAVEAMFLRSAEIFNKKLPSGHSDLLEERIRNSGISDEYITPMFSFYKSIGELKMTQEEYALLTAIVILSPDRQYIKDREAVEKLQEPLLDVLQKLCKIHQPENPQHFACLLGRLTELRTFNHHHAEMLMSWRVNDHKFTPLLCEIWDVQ
Estrogen receptor beta (Homo sapiens), sequence (Q92731 whole entry, looked up, the tested form may be a part): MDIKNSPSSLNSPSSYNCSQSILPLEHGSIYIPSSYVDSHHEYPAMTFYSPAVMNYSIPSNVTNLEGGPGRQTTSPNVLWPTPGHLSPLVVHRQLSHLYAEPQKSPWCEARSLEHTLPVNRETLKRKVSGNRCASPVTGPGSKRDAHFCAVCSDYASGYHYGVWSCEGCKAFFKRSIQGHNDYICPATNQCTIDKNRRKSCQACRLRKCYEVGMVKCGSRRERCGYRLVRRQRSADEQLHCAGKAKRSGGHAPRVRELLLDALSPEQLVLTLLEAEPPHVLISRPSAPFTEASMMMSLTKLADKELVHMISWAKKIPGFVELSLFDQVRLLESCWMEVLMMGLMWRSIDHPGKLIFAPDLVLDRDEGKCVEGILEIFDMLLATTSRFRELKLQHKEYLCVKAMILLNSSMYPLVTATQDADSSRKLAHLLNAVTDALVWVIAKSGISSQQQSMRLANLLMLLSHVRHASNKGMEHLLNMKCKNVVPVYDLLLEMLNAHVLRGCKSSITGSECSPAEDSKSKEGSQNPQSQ
Retinoic acid receptor RXR-alpha (Homo sapiens), sequence (P19793 whole entry, looked up, the tested form may be a part): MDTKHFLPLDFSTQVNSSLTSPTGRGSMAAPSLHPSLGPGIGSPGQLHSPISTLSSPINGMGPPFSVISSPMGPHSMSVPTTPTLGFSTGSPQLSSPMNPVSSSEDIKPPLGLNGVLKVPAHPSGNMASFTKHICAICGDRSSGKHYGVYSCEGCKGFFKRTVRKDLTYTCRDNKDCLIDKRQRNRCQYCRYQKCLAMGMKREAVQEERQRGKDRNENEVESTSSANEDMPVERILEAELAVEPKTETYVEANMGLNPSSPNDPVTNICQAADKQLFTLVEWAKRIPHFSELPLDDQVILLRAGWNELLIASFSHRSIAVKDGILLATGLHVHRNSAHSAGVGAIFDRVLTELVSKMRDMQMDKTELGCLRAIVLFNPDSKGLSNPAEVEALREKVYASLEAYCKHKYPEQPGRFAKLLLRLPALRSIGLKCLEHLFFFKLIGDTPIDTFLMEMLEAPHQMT
mouse Estrogen Receptor alpha (Era), Esr1 (gene 13982), sequence (P19785 whole entry, looked up): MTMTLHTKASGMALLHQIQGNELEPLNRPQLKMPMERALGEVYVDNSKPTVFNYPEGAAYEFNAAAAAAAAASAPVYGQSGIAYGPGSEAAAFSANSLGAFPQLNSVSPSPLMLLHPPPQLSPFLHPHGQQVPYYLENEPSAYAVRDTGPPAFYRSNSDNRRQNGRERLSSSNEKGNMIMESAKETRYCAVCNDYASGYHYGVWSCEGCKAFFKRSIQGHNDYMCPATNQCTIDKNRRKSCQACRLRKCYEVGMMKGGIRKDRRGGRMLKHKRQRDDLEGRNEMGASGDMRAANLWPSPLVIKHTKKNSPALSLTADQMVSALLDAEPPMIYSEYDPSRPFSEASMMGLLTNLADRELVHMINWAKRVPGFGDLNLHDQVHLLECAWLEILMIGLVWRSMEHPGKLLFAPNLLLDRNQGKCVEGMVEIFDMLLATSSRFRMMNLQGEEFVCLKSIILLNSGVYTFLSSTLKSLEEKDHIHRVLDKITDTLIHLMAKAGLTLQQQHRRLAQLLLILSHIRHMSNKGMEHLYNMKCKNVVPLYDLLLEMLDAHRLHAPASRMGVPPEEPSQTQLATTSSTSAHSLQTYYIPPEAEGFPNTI
human Norepinephrine Transporter (NET), SLC6A2 (gene 6530), sequence (P23975 whole entry, looked up): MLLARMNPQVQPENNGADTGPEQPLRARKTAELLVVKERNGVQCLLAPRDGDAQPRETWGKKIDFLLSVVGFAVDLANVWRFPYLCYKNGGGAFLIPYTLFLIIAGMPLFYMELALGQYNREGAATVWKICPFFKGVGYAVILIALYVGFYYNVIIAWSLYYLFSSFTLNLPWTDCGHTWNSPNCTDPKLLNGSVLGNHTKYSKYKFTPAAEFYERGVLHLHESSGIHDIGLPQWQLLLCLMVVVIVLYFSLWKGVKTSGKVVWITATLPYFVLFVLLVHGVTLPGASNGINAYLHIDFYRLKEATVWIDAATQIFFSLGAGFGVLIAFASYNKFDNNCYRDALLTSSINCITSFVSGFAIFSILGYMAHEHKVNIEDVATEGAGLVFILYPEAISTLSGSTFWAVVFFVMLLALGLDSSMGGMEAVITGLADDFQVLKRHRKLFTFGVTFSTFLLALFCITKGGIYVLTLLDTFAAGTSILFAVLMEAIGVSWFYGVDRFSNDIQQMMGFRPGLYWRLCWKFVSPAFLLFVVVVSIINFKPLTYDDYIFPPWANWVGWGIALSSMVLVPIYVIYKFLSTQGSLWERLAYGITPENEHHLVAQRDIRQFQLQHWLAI

ClCCOCCCl
inactive: [1] | [2] | [3] | [4] | [5] | [6] | [7]

C[N+](C)(C)CC1CO1 (stereo unspecified)
active: [8] 26.1 µM
inactive: [1] | [9] | [10] | [5] | [6] | [7]

CN(C)c1ccc(C(=O)c2ccc(N(C)C)cc2)cc1
active: [2] 49 µM | [3] 0.699 µM | [4] 60.1 µM
inactive: [1] | [4] | [5] | [6] | [7]

CC(C)COC(=O)c1ccccc1C(=O)OCC(C)C
inactive: [1] | [3] | [4] | [5] | [6] | [7]
active: [9] 13.7 µM | [10] 13 µM | [2] 17.7 µM

c1ccc(NNc2ccccc2)cc1
active: [5] 82.8 µM | [13] 48.6 µM
inactive: [1] | [2] | [3] | [5] | [11] | [12]

N#CC(Br)Br
inactive: [1] | [9] | [10] | [3] | [6] | [7]

CNC(=O)Oc1cccc2c1OC(C)(C)C2
not listed: [2] | [3] | [16] | [17]
inactive: all other assays above

CC(C)(C)OOC(=O)c1ccccc1
inactive: [16] | [1] | [6] | [7]

Clc1ccc(C(c2ccc(Cl)cc2)C(Cl)(Cl)Cl)cc1
active: [1] 29.1 µM | [2] 11.2 µM
inactive: [3] | [5] | [6] | [7]

CCNS(=O)(=O)C(F)(F)C(F)(F)C(F)(F)C(F)(F)C(F)(F)C(F)(F)C(F)(F)C(F)(F)F
inactive: [8] | [2] | [4] | [5] | [6] | [7]

[O-][Cl+]O
inactive: [1] | [9] | [10] | [6] | [7]

ClC1=C(Cl)[C@]2(Cl)[C@H]3[C@H]([C@@H]4C=C[C@H]3C4)[C@@]1(Cl)C2(Cl)Cl
inactive: [17] | [9] | [10] | [6] | [7]

CO[C@@H]1[C@H](OC(=O)NC(=O)CCl)CC[C@]2(CO2)[C@H]1[C@@]1(C)O[C@@H]1CC=C(C)C
inactive: [8] | [1] | [9] | [10] | [4] | [6] | [7]

ClC1=C(Cl)C2(Cl)C3C(Cl)C=CC3C1(Cl)C2(Cl)Cl (stereo unspecified)
inactive: [1] | [9] | [10] | [4] | [5] | [6] | [7]

CN(C)c1ccccc1
inactive: [1] | [2] | [3] | [5]

Cc1ccc([N+](=O)[O-])cc1
inactive: [1] | [9] | [10] | [5] | [6] | [7]

OCCCl
inactive: [1] | [2] | [4] | [5] | [6] | [7]

Clc1ccccc1Cl
inactive: [2] | [3] | [5] | [6] | [7]
active: [1] 7.71 µM

CCCCCOC(=O)c1ccccc1C(=O)OCCCCC
active: [9] 13 µM | [10] 12.1 µM
not listed: [2] | [3] | [4] | [8] | [14] | [16]
inactive: all other assays above

O=P(OCCCl)(OCCCl)OCCCl
not listed: [4] | [8] | [9] | [10] | [14] | [16] | [17]
inactive: all other assays above

OCCOCCO
inactive: [1] | [9] | [10] | [3] | [5] | [6] | [7]

CCCCCCCCCCCCCN1CC(C)OC(C)C1 (stereo unspecified)
active: [5] 81.7 µM | [11] 9.71 µM | [12] 12.5 µM | [13] 17.6 µM
inactive: [1] | [9] | [10] | [5] | [6] | [7] | [15]

Cc1ccc(N)c(N)c1
inactive: [1] | [4] | [5] | [11] | [12] | [15]
active: [16] 16.4 µM

Source: PubChem BioAssay (EPA / NIEHS)
